Data reported in PubChem BioAssay (NCATS).
Where “and” joins values, the source holds several entries; their conditions need not be identical. Equal values may be shown once. Records with an inconclusive call do not appear. Calls of active or inactive are those of the source. Unless noted, the call rests on the fitted dose curve; in most records, active means well fitted curve in the direction sought with a large enough effect; inconclusive means small, poorly fitted or top-dose-only effect, or another doubt; inactive means no such curve, though single readings can be large; an effect the other way counts as inactive or inconclusive.

Tests used:
C33A = test: Primary qHTS to identify gynecologic anti-cancer compounds using libraries of approved drugs and bioactive compounds (AID 1345084); conditions: Gynecologic cancer cell panel viability, ATPlite luminescence, 48 h; series mostly up to 57.5 µM; further: nearly all actives have a fitted effect of over 55% in size; further: potency means the concentration at half of the fitted maximal effect
In short: (§1)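 In this quantitative HTS, cell killing is estimated from loss of ATP-dependent luciferase light. Cells see five compound concentrations over a 48 h exposure.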

CASKI = test: as above; conditions: Gynecologic cancer cell panel viability, ATPlite luminescence, 48 h; series mostly up to 57.5 µM
In short: as §1

Es-2 = test: as above; conditions: Gynecologic cancer cell panel viability, ATPlite luminescence, 48 h; series mostly up to 57.5 µM
In short: as §1

HeLa = test: as above; conditions: Gynecologic cancer cell panel viability, ATPlite luminescence, 48 h; series mostly up to 57.5 µM
In short: as §1

Hek293T = test: as above; conditions: Gynecologic cancer cell panel viability, ATPlite luminescence, 48 h, control line for the selectivity index; series mostly up to 57.5 µM
In short: as §1

JEG-3 = test: as above; conditions: Gynecologic cancer cell panel viability, ATPlite luminescence, 48 h; series mostly up to 57.5 µM
In short: as §1

OV90 = test: as above; conditions: Gynecologic cancer cell panel viability, ATPlite luminescence, 48 h; series mostly up to 57.5 µM
In short: as §1

PA-1 = test: as above; conditions: Gynecologic cancer cell panel viability, ATPlite luminescence, 48 h; series mostly up to 57.5 µM
In short: as §1

SKOV3 = test: as above; conditions: Gynecologic cancer cell panel viability, ATPlite luminescence, 48 h; series mostly up to 57.5 µM
In short: as §1

Tov-21-G = test: as above; conditions: Gynecologic cancer cell panel viability, ATPlite luminescence, 48 h; series mostly up to 57.5 µM
In short: as §1

Tov112D = test: as above; conditions: Gynecologic cancer cell panel viability, ATPlite luminescence, 48 h; series mostly up to 57.5 µM
In short: as §1

[1] = Drug repurposing screens with cells derived from glioblastoma tumor samples (AID 1345199); conditions: GBM patient neurospheres viability, ATP luminescence, 48 h; further: nearly all actives have a fitted effect of over 40% in size; further: potency means the concentration at half of the fitted maximal effect; on activity, negative = cell killing: on the % scale 0 is the no-effect control and ±100 the full control effect
In short: (§2)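 Primary testing used CD133+ neurospheres from four GBM patients, seven concentrations, 48 h exposure and ATP-based viability; confirmation added three slower-growing patient lines.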

astro = test: as above; conditions: viability, ATP luminescence, 48 h; series mostly up to 45.9 µM
In short: as §2

[2] = qHTS assay to identify inhibitors of the type 1 interferon - major histocompatibility complex class I in skeletal muscle: Counter screen cell viability and HiBit confirmation (AID 1347412); conditions: iHSKM muscle cells + IFN-b, HiBiT or CellTiter-Glo, 24 h; further: potency means the concentration at half of the fitted maximal effect; nearly all actives have a fitted effect of over 60% in size
In short: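 Duplicate plates, pinned identically: one read for HiBiT-tagged endogenous HLA-B luminescence, the other for ATP-content viability via CellTiter Glo. Cells were genome-engineered human myoblasts given 4 ng/ml IFN-b; compounds 12-pt, 1:3 from 46 uM final; 24 hr exposure.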

[3] = biological target: Nuclear receptor subfamily 1 group I member 2 (Rattus norvegicus) (UniProt Q9R1A7); test: qHTS assay for small molecule activators of the rat pregnane X receptor (rPXR) signaling pathway (AID 651751; call rule not given here; further: 0% is about no effect); conditions: rPXR reporter cells, luciferase (One-Glo), 24 h
[4] = qHTS assay for small molecule activators of the human pregnane X receptor (PXR) signaling pathway (AID 720659; call rule not given here; further: 0% is about no effect)
UISO = test: qHTS assay to identify novel small-molecules to repurpose for Merkel cell carcinoma treatment (AID 1296009); conditions: MCC and control cell lines, CellTiter-Glo viability, 72 h; series mostly up to 46 µM; further: on the % scale 0 is the no-effect control and ±100 the full control effect; nearly all actives have a fitted effect of over 60% in size
In short: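 Viability readout: ATP luminescence (CellTiter-Glo) after 72 hr drug exposure at 37 degree celsius. Dose-response format was 8 points for NPC and 11 points for MIPE; data normalized to in-plate controls.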

[5] = at 45.9 µM (top of the series), tumour line B
[6] = at 45.9 µM (top of the series), tumour line D
[7] = at 46.1 µM (top of the series), tumour line C
[8] = at 46 µM (top of the series), tumour line A

Sequence of Nuclear receptor subfamily 1 group I member 2 (Rattus norvegicus) (Q9R1A7 whole entry, looked up): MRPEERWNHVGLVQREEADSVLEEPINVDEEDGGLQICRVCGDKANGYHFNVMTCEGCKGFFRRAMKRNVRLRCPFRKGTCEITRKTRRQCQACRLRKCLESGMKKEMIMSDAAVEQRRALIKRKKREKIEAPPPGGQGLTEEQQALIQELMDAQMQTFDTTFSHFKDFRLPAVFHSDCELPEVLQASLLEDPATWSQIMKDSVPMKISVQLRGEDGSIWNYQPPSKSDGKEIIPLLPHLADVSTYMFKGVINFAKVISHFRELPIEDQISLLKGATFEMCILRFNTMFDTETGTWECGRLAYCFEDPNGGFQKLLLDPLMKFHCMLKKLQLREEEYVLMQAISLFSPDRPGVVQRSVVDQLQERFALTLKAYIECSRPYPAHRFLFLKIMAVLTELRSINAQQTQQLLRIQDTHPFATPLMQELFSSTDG

CC1CC(OC(=O)C(O)c2ccccc2)CC(C)(C)C1 (centres undefined)
inactive: Potency (C33A) | Potency (CASKI) | Potency (Es-2) | Potency (HeLa) | Potency (Hek293T) | Potency (JEG-3) | Potency (OV90) | Potency (PA-1) | outcome (SKOV3) | Potency (Tov-21-G) | outcome (Tov112D) | activity, negative = cell killing [1, 5] -16.2% | activity, negative = cell killing [1, 6] 6.83% | activity, negative = cell killing [1, 7] -12.1% | Potency (astro)

CO[C@H]1C[C@@H]2CC[C@@H](C)[C@@](O)(O2)C(=O)C(=O)N2CCCC[C@H]2C(=O)O[C@H]([C@H](C)C[C@@H]2CC[C@@H](OC(=O)C(C)(CO)CO)[C@H](OC)C2)CC(=O)[C@H](C)/C=C(\C)[C@@H](O)[C@@H](OC)C(=O)[C@H](C)C[C@H](C)/C=C/C=C/C=C/1C
inactive: Potency (C33A) | Potency (CASKI) | Potency (Es-2) | Potency (HeLa) | Potency (Hek293T) | Potency (JEG-3) | Potency (OV90) | Potency (PA-1) | Potency (Tov-21-G) | outcome (Tov112D) | activity, negative = cell killing [1, 5] -14.4% | activity, negative = cell killing [1, 6] -16% | activity, negative = cell killing [1, 8] -25.2% | activity, negative = cell killing [1, 7] -22.5% | Potency (astro)

C[C@H]1O[C@@H](O[C@H]2[C@@H](O)C[C@H](O[C@H]3[C@@H](O)C[C@H](O[C@H]4CC[C@@]5(C)[C@H](CC[C@@H]6[C@@H]5C[C@@H](O)[C@]5(C)[C@@H](C7=CC(=O)OC7)CC[C@]65O)C4)O[C@@H]3C)O[C@@H]2C)C[C@H](O)[C@@H]1O
active: Potency (C33A) 0.0794 µM | Potency (CASKI) 0.447 µM | Potency (Es-2) 0.316 µM | Potency (HeLa) 0.282 µM | Potency (Hek293T) 0.316 µM | Potency (OV90) 0.631 µM | Potency (PA-1) 0.282 µM | Potency (Tov-21-G) 0.1 µM | Potency (astro) 0.316 µM | Potency [2] 0.0394 µM
inactive: max response [3] -0.0646% and -4.92% | outcome [4]

CC1=C(/C=C/C(C)=C/C=C/C(C)=C/C(=O)Oc2c(C)c(C)c3c(c2C)CC[C@@](C)(CCC[C@H](C)CCC[C@H](C)CCCC(C)C)O3)C(C)(C)CCC1
active: Potency ([1]; tumour line A) 25.1 µM
inactive: activity, negative = cell killing [1, 5] -7.62% | activity, negative = cell killing [1, 6] -2.61%

CCOC(=O)c1c[nH]c2cc(OCC(C)C)c(OCC(C)C)cc2c1=O
inactive: activity, negative = cell killing [1, 5] -9.16% | activity, negative = cell killing [1, 6] -17.4% | activity, negative = cell killing [1, 8] -29.7%

CC(C)C[C@H](NC(=O)[C@@H](Cc1c[nH]c2ccccc12)NC(=O)[C@H](Cc1ccc(O)cc1)NC(=O)[C@H](CO)NC(=O)[C@H](Cc1c[nH]c2ccccc12)NC(=O)[C@H](Cc1cnc[nH]1)NC(=O)[C@@H]1CCC(=O)N1)C(=O)N[C@@H](CCCN=C(N)N)C(=O)N1CCC[C@@H]1C(=O)NCC(N)=O
inactive: activity, negative = cell killing [1, 5] -6.78% | activity, negative = cell killing [1, 7] -22.9%

C/C(=C\C(=O)OCCCCCCCCC(=O)O)C[C@@H]1OC[C@H](C[C@@H]2O[C@H]2[C@@H](C)[C@H](C)O)[C@@H](O)[C@H]1O
inactive: Potency (C33A) | Potency (CASKI) | Potency (Es-2) | Potency (HeLa) | Potency (Hek293T) | Potency (JEG-3) | Potency (OV90) | Potency (PA-1) | Potency (Tov-21-G) | outcome (Tov112D) | activity, negative = cell killing [1, 5] -19.6% | activity, negative = cell killing [1, 6] -9.28% | activity, negative = cell killing [1, 7] -21.4% | Potency (astro)

C=CC[N+]1([C@H]2C[C@H]3[C@@H]4CC[C@H]5C[C@H](O)[C@@H](N6CCOCC6)C[C@]5(C)[C@H]4CC[C@]3(C)[C@H]2OC(C)=O)CCCC1
inactive: activity, negative = cell killing [1, 5] -3.03% | activity, negative = cell killing [1, 6] -12.4% | activity, negative = cell killing [1, 7] -21.7%

CCCCC/C=C\C/C=C\C/C=C\CCCCC(=O)O
inactive: activity, negative = cell killing [1, 5] -11.2% | activity, negative = cell killing [1, 6] 2.8% | activity, negative = cell killing [1, 7] 1.83%

CC(=O)Oc1cccc2c1C(=O)c1c(OC(C)=O)cc(C(=O)O)cc1C2=O
inactive: outcome (UISO) | Potency (C33A) | Potency (Es-2) | Potency (HeLa) | Potency (JEG-3) | outcome (Tov112D) | activity, negative = cell killing [1, 5] -17.6% | activity, negative = cell killing [1, 6] -16.7% | Potency (astro)

CC(=O)Nc1ccc(NC(=S)NC(=O)c2ccc(C(C)(C)C)cc2)cc1
active: Potency (PA-1) 10 µM | Potency (astro) 3.98 µM
inactive: Potency (C33A) | Potency (CASKI) | Potency (HeLa) | Potency (JEG-3) | Potency (OV90)

CC(=O)N[C@@H]([C@@H](O)[C@H](O)[C@H](O)CO)[C@@H](O)CC(=O)C(=O)O
inactive: activity, negative = cell killing [1, 5] -12% | activity, negative = cell killing [1, 6] -21.2% | activity, negative = cell killing [1, 7] -14.1%

CSc1nc2cc(Oc3cccc(Cl)c3Cl)c(Cl)cc2[nH]1
inactive: activity, negative = cell killing [1, 5] -12.6%

Cc1ncc(COP(=O)(O)O)c(CN)c1O
inactive: activity, negative = cell killing [1, 5] -10.4% | activity, negative = cell killing [1, 6] -17.3% | activity, negative = cell killing [1, 7] -23.4%

COc1ccc(C[C@H](C)NC[C@@H](O)c2ccc(O)c(NC=O)c2)cc1
active: Potency ([1]; tumour line A) 17.8 µM
inactive: Potency (C33A) | Potency (CASKI) | Potency (HeLa) | Potency (JEG-3) | Potency (OV90) | Potency (PA-1) | Potency (Tov-21-G) | activity, negative = cell killing [1, 6] -10.9% | activity, negative = cell killing [1, 7] -28.7% | Potency (astro)
